Screen size: about 1,300 compounds; about 850 (65%) were called active. About 1% were inconclusive and are not listed. How the calls were made is not given here. The set was probably picked from earlier hits. A selection follows. A call without a number means that no potency is given here. Potency and affinity values are given separately.
molecular target: Dual specificity tyrosine-phosphorylation-regulated kinase 1A (Rattus norvegicus) (UniProt Q63470); assay: Dyrk1A enzyme activity inhibition – biochemical, cherry-pick, plate reader, 2124-01, dose response (AID 588345); details: Dyrk1A kinase biochemical assay; series mostly up to 12 µM

Compound | outcome
Cc1cc(=O)oc2ccc(OC(=O)c3cccc(S(=O)(=O)N4CCOCC4)c3)cc12 | inactive
CCc1cc2c(NC3CCCC3)ncnc2s1 | inactive
COc1cccc(Nc2nc(NCCO)c3ccccc3n2)c1 | inactive
CCCCCC1CC(CC(C)C(=O)Nc2nncs2)C(=O)O1 (configuration not stated) | inactive
CCC(C)NC(=O)C1CCCN(S(=O)(=O)c2ccc3c(c2)CC(C)N3C(=O)C2CC2)C1 (configuration not stated) | inactive
Clc1ccc(C2CC(c3cccs3)n3ncnc3N2)c(Cl)c1 (configuration not stated) | inactive
O=C(Cn1c(-c2cncs2)nc2ccccc21)NCc1ccccc1 | inactive
Cn1c(=O)[nH]c2cc3ccccc3cc21 | inactive
S=c1sc2ccccc2n1CCc1ccncc1 | inactive
COc1ccc(N(CC(=O)Nc2ccc3c(c2)OCCO3)S(=O)(=O)c2c(C)nn(C)c2C)cc1 | inactive
CC(C)(C)C1=Nn2c(nnc2-c2ccccc2F)SC1 | inactive
O=C(Nc1ccc2cn[nH]c2c1)c1c(Cl)cccc1Cl | inactive
COc1ccc(N/C=C2\C(=O)CCc3c2oc2cc(Cl)c(O)c(Cl)c32)cc1 | inactive
Oc1c(Cl)c(Cl)c2ncccc2c1Cl | inactive
Fc1ccccc1-c1nc(-c2ccc(-c3nn[nH]n3)cc2)no1 | inactive
Oc1cccc2c(-c3nn[nH]n3)ccnc12 | inactive
COc1ccc(-c2cn[nH]c2C)cc1 | inactive
Cc1cc(C)c(CN2CCN(C(=O)Cn3ccc(N)nc3=O)CC2)c(C)c1 | inactive
CCCCCCCCCCCCN1[C@@H](CC(=O)OC)c2cc(C(F)(F)F)ccc2S1(=O)=O | inactive
CC(=O)c1cccc(NC(=O)Nc2ccc3c(c2)N(C)C(=O)CS3)c1 | inactive
CSc1nnc(-c2cc3c(-c4ccccc4)nn(C)c3s2)n1C | inactive
Cn1cnc2c(=O)sc3ccccc3c21 | inactive
O=C(C1CC(=O)N(C2CCCC2)C1)N1CCN(c2ccc(F)cc2)CC1 (configuration not stated) | inactive

Compound | outcome
c1csc(CNc2ncnc3ccc(-c4ccc5c(c4)OCCO5)cc23)c1 | inactive
O=C(NCc1ccccc1)C1=C[C@H](c2ccccc2)C[C@H](OCc2ccc(CO)cc2)O1 | inactive
c1ccc(-c2nnc(CSc3ccc4c(c3)OCCO4)o2)cc1 | inactive
O=[N+]([O-])c1ccc2c(c1)C(=NO)c1cc(F)ccc1-2 | inactive
O=C(O)CCC(=O)Nc1ccc(N2CCCCCC2)cc1 | inactive
Cc1cccc(Nc2nc(N)c([N+](=O)[O-])c(N3CCC(C)CC3)n2)c1 | inactive
COC(=O)c1nccc2c1[nH]c1ccccc12 | inactive
CCC1NC(C(=O)O)Cc2c1[nH]c1ccccc21 (configuration not stated) | inactive
CC(C)C[C@H]1COCCS(=O)(=O)N1Cc1ccc(Cl)c(Cl)c1 | inactive
CCOC(=O)Cn1c(-c2cccnc2Cl)nc2ccccc21 | inactive
O=C(CN1CCOCC1)Nc1nc2ccc([N+](=O)[O-])cc2s1 | inactive
CC1CCc2nc(NC(=O)c3ccc(N4C(=O)CCC4=O)cc3)sc2C1 (configuration not stated) | inactive
CC1CCc2nc(NC(=O)CN3CCN(Cc4ccc5c(c4)OCO5)CC3)sc2C1 (configuration not stated) | inactive
Cc1noc(C)c1-c1ccc2ncnc(NC(C)c3ccco3)c2c1 (configuration not stated) | inactive
O=C(Nc1cccc(Cl)c1)ON=C1c2ccccc2-c2ccccc21 | inactive
CCC(=O)Nc1c(C#N)c2nc3ccccc3nc2n1-c1ccccc1C | inactive
Cc1ccc(NC(=S)Nc2ccc3cn[nH]c3c2)cc1 | inactive
COc1ccc2c(c1)C(=O)N1[C@H]3c4cc(C)ccc4OC[C@@H]3[C@H](c3ccccc3)[C@]1(C)C(=O)N2 | inactive
Cc1c(C(=O)O)sc2nc(-c3cccs3)cc(C(F)(F)F)c12 | inactive
O=C1CCCC2=C1Sc1ccc(Cl)cc1N2 | inactive
O=C1c2ccccc2S(=O)(=O)N1Cc1nnc(-c2ccccc2Br)o1 | inactive
CC(C)=CCc1cc(-c2oc3cc(O)cc(O)c3c(=O)c2O)ccc1O | inactive
O=C(Nc1ncc2c(n1)-c1ccccc1CC2)c1ccc(Cl)cc1 | inactive

Compound | outcome
CCOCCCNC(=O)C(NC(=O)c1ccc(=O)[nH]c1)c1ccc(Cl)cc1 (configuration not stated) | inactive
Cc1cccc(C(C)n2nnc3ccccc32)c1O (configuration not stated) | inactive
O=c1oc(-c2ccc(O)c(O)c2)cc2cc(O)cc(O)c12 | inactive
O=c1cc(-c2ccc(O)cc2)oc2c(O)c(O)c(O)c(O)c12 | inactive
CN(C)CCCOC(=O)COc1ccc(Br)cc1 | inactive
CCn1c(NC(=O)c2ccccc2)c(-c2cccs2)c(=O)c2ccccc21 | inactive
CCN(CC)C(=O)Oc1ccc2c(c1)O/C(=C\c1ccco1)C2=O | inactive
O=c1cc(-c2ccco2)oc2c1ccc1ccccc12 | inactive
COc1cc(/C=C2\SC(N)=NC2=O)ccc1O | inactive
OC(c1cc(C(F)(F)F)nc2c(Cl)cc(Cl)cc12)C1CCCCN1 (configuration not stated) | inactive
O=C(O)c1cccc2c1/C(=N/O)c1ccccc1-2 | inactive
CCn1c2ccccc2c2nc3cc(C(=O)O)ccc3nc21 | inactive
S=C(Nc1cccnc1)Nc1cccc2cnccc12 | inactive
COc1ccc(NC(=S)N(CCc2c(C)[nH]c3ccccc23)Cc2cccnc2)cc1 | inactive
Cc1cc2nncn2c2ccccc12 | inactive
COc1ccc(NC(=O)N(C)C[C@H]2Oc3c(NS(=O)(=O)c4cccs4)cccc3C(=O)N([C@@H](C)CO)C[C@@H]2C)cc1 | inactive
C[C@@H]1C=C(C(=O)NCc2nc3ccccc3[nH]2)O[C@H](OCCCCO)C1 | inactive
O=C1CN(C(=O)C2CCC(=O)N(CCc3ccc(Cl)cc3)C2)CCN1 (configuration not stated) | inactive
COc1ccc2nc(C)c3c(c2c1)OC(C(C)(Cl)Br)C3 (configuration not stated) | inactive
COc1ccc2oc(N)c(C=O)c(=O)c2c1 | inactive
c1cnc2ncc3sccc3c2c1 | inactive
O=c1c(O)c(-c2cc(O)c(O)c(O)c2)oc2cc(O)cc(O)c12 | inactive
O=c1c(O)c(-c2ccccc2)oc2cc(O)cc(O)c12 | inactive

Compound | outcome
Cc1cccc(CNc2ncnc3ccc(-c4ccc5c(c4)OCO5)cc23)c1 | inactive
O=C(CN1CCOCC1)Nc1nc2ccc(F)cc2s1 | inactive
NC(=O)c1cc2ccc(O)cc2oc1=Nc1ccccc1 | inactive
COc1ccc(OC)c(N=c2oc3cc(O)ccc3cc2C(N)=O)c1 | inactive
COc1ccc2nc(-n3c(O)c(C4=c5ccccc5=NC4=O)[nH]c3=S)sc2c1 | inactive
CC(=O)c1nc2ccccc2n1S(=O)(=O)c1ccc(Cl)cc1 | inactive
COc1cccc(C(=O)Nc2ccc(F)c(F)c2F)c1 | inactive
O=C(Nc1cccnc1)c1scc2c1OCCO2 | inactive
Cc1cc(C(=O)CSc2nn(-c3ccccc3)c(=S)s2)c(C)n1Cc1ccco1 | inactive
Cc1cc([N+](=O)[O-])nn1Cc1ccccc1F | inactive
CN1CCN(CCNC(=O)c2cc3c(=O)n(C)c4ccccc4c3n2C)CC1 | inactive
CC1CCC(NC(=O)c2cc(S(=O)(=O)N3CCCCC3)c[nH]2)CC1 (configuration not stated) | inactive
CN(C)CCNC(=O)c1cc2c(=O)n(C)c3ccccc3c2n1C | inactive
O=c1cc[nH]c2c1ccc1cccnc12 | inactive
COc1ccc2[nH]c(C)c(CCN(Cc3cccs3)C(=S)Nc3ccccc3OC)c2c1 | inactive
CN1CCc2c(sc3nc(NN)n(-c4ccc(Cl)cc4)c(=O)c23)C1 | inactive
O=C(N/N=C/c1ccccn1)c1cc(-c2ccccc2Cl)n[nH]1 | inactive
CN(C)CCNC(=O)c1cc2c(s1)-c1ccccc1OC2 | inactive
O=C(COc1ccccc1)Nc1cccc(-c2nn[nH]n2)c1 | inactive
O=C(Nc1cccc(-c2cn3cccnc3n2)c1)c1ccc(Br)o1 | inactive
COc1cc(C(C)=O)ccc1Oc1ncnc2c1cnn2-c1ccccc1 | inactive
c1ccc2c(c1)Nc1ccncc1S2 | inactive
COc1ccc(-c2csc3ncnc(Sc4nnnn4C)c23)cc1 | inactive

Compound | outcome
Cc1ccc2oc(=O)c3cnn(CC(=O)NC4CCCCC4C)c3c2c1 (configuration not stated) | inactive
N=C1S/C(=C\c2ccc(O)cc2)C(=O)N1c1ccc(F)cc1 | inactive
Cn1c(=O)c2c(nc(NCc3ccco3)n2CC(O)COc2ccccc2)n(C)c1=O (configuration not stated) | inactive
C=CCn1c(SCC(=O)Nc2nc3ccccc3s2)nc(O)c(CC)c1=O | inactive
O=C(NC(Nc1nc2ccc([N+](=O)[O-])cc2s1)(C(F)(F)F)C(F)(F)F)c1ccccc1 | inactive
O=C(Nc1nc2ccccc2s1)c1ccc(OCC2CCCO2)cc1 (configuration not stated) | inactive
CC(C)NS(=O)(=O)c1ccc(OCC(=O)N(C)Cc2ccccc2)cc1 | inactive
COc1ccc(NC(=O)N(C)C[C@H]2Oc3ccc(NC(=O)CCN4CCOCC4)cc3C(=O)N([C@H](C)CO)C[C@@H]2C)cc1 | inactive
CC[C@@](C)(NS(=O)(=O)OCC(Cl)(Cl)Cl)c1ccccc1 | inactive
O=C1C2C(c3ccccc3)CC=CC2[C@H](c2ccoc2)N1Cc1ccccc1 (some centres not stated) | inactive
Nc1nc(NCCCN2CCOCC2)nc(Nc2ccccc2)c1[N+](=O)[O-] | inactive
CCN1CCN(c2nc(Nc3cccc(C)c3)nc(N)c2[N+](=O)[O-])CC1 | inactive
O=C(c1ccc(Cl)c(Cl)c1)N1CCC(=O)N(C(COCc2cccc(C(F)(F)F)c2)Cc2ccccc2)CC1 (configuration not stated) | inactive
O=c1c2ccccc2nnn1CSc1nnc(-c2ccc3c(c2)OCO3)o1 | inactive
O=C(O)c1ccc(-n2cc(-c3cc4ccccc4oc3=O)[nH]c2=S)cc1 | inactive
COc1cccc(/C=C2\Oc3ccc(O)cc3C2=O)c1O | inactive
Oc1ccc(-c2[nH]ncc2-c2nc3ccccc3s2)c(O)c1 | inactive
CNc1nc2c(N)ncnc2n1[C@H]1O[C@@H](CO)[C@H](O)[C@@H]1O | inactive
Nc1nc(SCc2ccc([N+](=O)[O-])cc2)c2ncn(C3OC(CO)C(O)C3O)c2n1 (configuration not stated) | inactive
CCC1COCCS(=O)(=O)N1Cc1ccccc1 (configuration not stated) | inactive
